Structures are written as SMILES. Hit rate of the full screen: of about 360,000 compounds, about 17,000 (4.7%) were called active. Another 5% or so got no clear call; they are omitted. Only a selection was taken, and actives are over-represented in it overall. A number with no mark means an inactive call. Rule as the data show it: active = activity change below about -50%; inconclusive = mostly about -30% to -49%; inactive = weaker than that.
% is scaled to controls: 0 for no effect and ±100 for the full control effect.

The experiment can be described thus: qHTS for Inhibitors of Inflammasome Signaling: IL-1-beta AlphaLISA Primary Screen. The note with it: THP-1 LPS/ATP IL-1B secretion, 16 h; at 57.5 µM, active compounds read low. The procedure, abridged: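 Secreted IL-1B measured by AlphaLISA bead assay after 16 h compound exposure of THP-1 cells; compounds (final up to 57.5 uM) added 1 h before LPS (250 ng/mL) and ATP (1.25 mM) stimulation; lower signal means less secretion.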
In general terms: In qHTS, concentration-response curves come from the screen itself.
Turning to `O=C(N[C@H]1CC[C@H](CC(=O)N2CCCCC2)O[C@@H]1CO)c1cccc(F)c1`, the activity change was 34.1%.
For the compound `COc1ccc2nc(SCC(=O)Nc3c(C)cc(C)cc3C)[nH]c2c1`, the activity change was 15.5%.
Consider `CS(=O)(=O)/C(C#N)=C/c1cccn1S(=O)(=O)c1ccc([N+](=O)[O-])cc1`, for which the activity change is -25.1%.
Next, `Cc1onc(-c2ccccc2Cl)c1C(=O)OCC(=O)c1ccccc1`: -25.9%.
Next, `O=C1OC(OC(=O)c2ccccc2Br)C(N2CCOCC2)=C1Cl` (stereo unspecified): -12.8%; `COc1ccc(Cc2nnc(NC(=O)Cc3cccs3)s2)cc1`: 20.9%; `CCC(C)(C)NC(=O)CN(Cc1cccs1)C(=O)CNS(=O)(=O)c1ccc(F)cc1`: 4.73%.
As for `CSc1ccccc1C(=O)Nc1cccc(C(C)=O)c1`, the activity change was -2.09%.
On to `COc1cc([C@H](Cc2ccccc2)NC(C)=O)oc(=O)c1`, for which the activity change is 22.9%.
Consider `COc1ccc(CCNC(=O)COC(=O)c2cnc(Cl)c(Cl)c2)cc1`, for which the activity change was -11.2%.
The result for `Cc1ccc(Nc2nc(C)cc(C)c2C(N)=O)cc1` reads 19.4%; that for `C/C(=C\C(=O)c1ccccc1)Nc1cccc(O)c1`, -52.1% (active).
With `CCC(=O)Nc1ccc(C(=O)CSc2nnc(CNc3ccc(Cl)cc3)o2)cc1OC`, the activity change was -55.7% (active).
As for `O=C1/C(=C\c2ccc([N+](=O)[O-])cc2)CS(=O)(=O)C/C1=C/c1ccc([N+](=O)[O-])cc1`, the activity change was -99.9% (active).
Regarding `Cc1cc(Br)ccc1NC(=S)NC1CCCC1`, the activity change is 0.7%.
Take `CC(=O)c1c(C)[nH]c(C(=O)COC(=O)CCOc2ccc(C)cc2)c1C`: the activity change is -89.1% (active).
Turning to `CN(c1ccc(OCC(=O)NC2=NCCS2)cc1)S(=O)(=O)c1ccc(F)cc1`, the activity change is 12%.
In the case of `CCCCNCCS(=O)(=O)NCc1ccccc1`, the activity change is 24.2%.
`O=C(Cc1ccc(Br)cc1)NCCc1ccccc1`: the activity change was -1.81%.
For the compound `CN(C)CCNC(=O)c1cccc(-c2cnc3c(NC=O)cc(-c4cccc(C(F)(F)F)c4)cn23)c1`, the activity change was -107% (active).
Next, `CCCCNC(=O)C[C@@H]1C[C@@]2(C(=O)OC)CC(C)(C)CC=C2N(Cc2ccco2)C1=O`: -1.57%.
As for `COC(=O)CNS(=O)(=O)c1ccc(Cc2ccc(S(=O)(=O)NCC(=O)OC)cc2)cc1`, the activity change was -100% (active).
Regarding `Cc1nn(-c2ccccc2)c(C)c1/C=N/NC(=O)CSc1nc2ccccc2c(=O)n1-c1ccccc1`, the activity change is 12%.
Take `O=C(Nc1nnc(-c2ccccc2)o1)c1cc(-c2cccs2)nc2ccccc12`: the activity change is 23%.
For `CCOC(=O)N/N=C/c1cccnc1`, the activity change is 33.8%.
Next, `Cc1c(C(=O)N2CCN(c3ccc(F)cc3)CC2)oc2c1C(=O)CCC2`: 14.7%; `Cn1cc([N+](=O)[O-])c(C(=O)Nc2ccc3c(c2)OCCO3)n1`: -66.8% (active).
Take `COc1ccc(Nc2cc(=O)oc3ccccc23)cc1`: the activity change is 34.3%.
For `N#Cc1ccc(/C=C2\CCn3c2nc2cc(C(=O)O)ccc2c3=O)cc1`, the activity change is -13.5%.
On to `COc1nnc(-c2ccc(C)c(S(=O)(=O)N(C)C)c2)c2ccccc12`, for which the activity change was -11.4%.
Consider `COc1ccccc1N1CCN(/N=C/c2ccc(O)cc2O)CC1`, for which the activity change was -21.9%.
Take `C[C@@H]1C(c2ccc(F)cc2)=NN(c2ccc(Br)cc2)[C@H]1C(=O)N1CCOC1=O`: the activity change is -54.4% (active).
In the case of `COc1ccc(-c2cc3c(c4c2ccn4C)C2CCC3C2)cn1` (stereo unspecified), the activity change was 0%.
As to `CC(=O)NC(c1ccccc1)c1nc(-c2ccccc2C)cs1` (stereo unspecified), the activity change was 0.953%.
For the compound `CC(C)Oc1cc(F)ccc1-c1cc(C(=O)Nc2cccc(Cl)c2)[nH]n1`, the activity change was 19.8%.
Next, `Cc1cc(C)cc(NS(=O)(=O)c2ccc(Oc3ncc(C(F)(F)F)cc3Cl)cc2)c1`: -75.1% (active).
Next, `COc1ccc2c(c1)C(=O)CC(c1ccccc1)O2` (stereo unspecified): -12.1%; `CCN(CC(=O)NC1CCS(=O)(=O)C1)c1nc(-c2cccnc2)nc2ccccc12` (stereo unspecified): -2.86%; `c1ccc(C2c3[nH]c4ccccc4c3CCN2Cc2cccn2-c2cccnc2)nc1` (stereo unspecified): 47.2%.
Next, `CCOc1ccc(S(=O)(=O)NCCC(=O)NCC(C)(C)N2CCOCC2)cc1`: 12.3%.
As for `OCC1(Cc2ccccc2C(F)(F)F)CCN(Cc2ccncc2)CC1`, the activity change is 21.9%.
For `CCCc1c(-c2ccccc2F)ncn1Cc1ccccc1OC`, the activity change was -24.5%.
The result for `COc1ccccc1C(=O)COC(=O)CNS(=O)(=O)c1ccc(NC(C)=O)cc1` reads 9.71%; that for `C/C(=N/Nc1nc(-c2ccccc2)c(CC(=O)O)s1)c1ccccc1`, -6.09%.
Next, `Cc1cc(Cl)ccc1OCCCC(=O)NCc1ccncc1`: -6.96%; `COc1cc(Cl)ccc1OCc1cc(C(=O)N2CC[C@@H]3CCCC[C@H]3C2)no1`: -82.6% (active); `NC(=S)NN=Cc1ccc(OC(=O)COc2cc(Cl)c(Cl)cc2Cl)cn1`: 119%.
For the compound `COc1cccc(CNC(=O)c2n[nH]c3ccccc23)c1`, the activity change is -5.24%.
Regarding `O=S1(=O)CC(N2CCN(Cc3ccccc3F)CC2)CN1Cc1cn(Cc2ccccc2)nn1` (stereo unspecified), the activity change is 14%.
Consider `COc1ccc(-c2c(C#N)cnc(C)c2C)c(O)c1OC`, for which the activity change was -20.7%.
With `CCOc1ccc(S(=O)(=O)Nc2nccs2)cc1`, the activity change is -1.81%.
The result for `COc1ccc(-c2nc3cc(C)ccn3c2NC2CCCCC2)cc1SC1CCCCC1` reads -85% (active); that for `Nc1nc(CSc2nnnn2-c2ccccc2)nc(Nc2ccccc2)n1`, -29.1%.
Take `Cc1ccc(C)c(NC2=NCC(=O)N2c2ccc3c(c2)OCCO3)c1`: the activity change is 1.69%.
Consider `COc1cccc(-c2cnc3c(NC(C)=O)cc(-c4cc(F)ccc4OC)cn23)c1`, for which the activity change was -11.1%.
Next, `CCOC(=O)N(Cc1ccccc1)C1CC1`: 8.58%; `O=C(c1cccs1)C1C(c2ccc(Br)cc2)NC(=S)NC1(O)C(F)(F)F` (stereo unspecified): -6.17%.
For the compound `COc1ccc(CN2C[C@H]3CON(C)[C@H]3C[C@H]2c2ccc(-c3cccc(F)c3)cc2)cc1`, the activity change was 11.4%.
The result for `COCCCN1C(=O)C(CC(=O)NCc2cccs2)CC(C(=O)N2CCOCC2)=C1C` (stereo unspecified) reads -1.75%.
Consider `Cc1cc(Br)ccc1NC(=O)c1sc2ncn(CC(=O)N3CCN(c4ccccn4)CC3)c(=O)c2c1C`, for which the activity change was 28.3%.
For `Cc1nc(-c2ccc(F)cc2)c(CC(=O)Nc2cccc(S(=O)(=O)N3CCOCC3)c2)s1`, the activity change is -11.9%.
The result for `COc1ccc(C(=O)NC(C)Cn2nc(C)cc2C)cc1OC1CCN(C(C)=O)CC1` (stereo unspecified) reads 0%; that for `CCCCCc1c(Cc2ccccc2)ncn1CCc1ccccc1OC`, -55.8% (active); that for `Cc1ccc(S(=O)(=O)N2CC[C@H]3[C@@H](C2)C(=O)C[C@@H](c2ccccc2)N3S(=O)(=O)c2ccc(C)cc2)cc1`, -0.365%.
Regarding `COc1cc(S(=O)(=O)Nc2ncn[nH]2)ccc1Cl`, the activity change was 8.42%.
As to `CN1C(=O)/C(=C/c2ccco2)SC1=Nc1cccc(C(=O)O)c1`, the activity change is 18.8%.
`Cc1ccc(Cc2nnc(SCC(=O)Nc3ccccc3C)[nH]c2=O)cc1`: the activity change is 19.7%.
Turning to `CCc1nnc(NC(=O)CCC(=O)N2CCN(c3cc(C)ccc3C)CC2)s1`, the activity change is 36.3%.
In the case of `COc1ccc(NS(=O)(=O)c2ccc(N3CCOCC3)c(NC(=O)/C=C/C(=O)O)c2)cc1`, the activity change is 12.3%.
For `CCCc1cc(=O)n2[nH]c(SCc3ccccc3)nc2n1`, the activity change was 12.3%.
On to `COc1cc(/C=N/N2CCN(c3ccccc3)CC2)ccc1OC(C)=O`, for which the activity change is -4.61%.
As to `CC(C)c1ccc(C=NNc2ccc([N+](=O)[O-])cn2)cc1`, the activity change is 20.1%.
Regarding `CCOc1ccc(NS(=O)(=O)c2ccc(C(=O)NCC3CCCO3)cc2)cc1` (stereo unspecified), the activity change was 8.79%.
The result for `CCCC(=O)N1CCC1(C)C(=O)NCc1ccc(SC)cc1` (stereo unspecified) reads 21.3%; that for `Cc1cc(C)c(NC(=O)c2oc3ccccc3c2COc2ccccc2)c(C)c1`, -17.8%.
For the compound `COc1ccc(-c2ccc(C(=O)NC(C)C)c3occc23)c(C)c1`, the activity change is -6.78%.
In the case of `CC1(c2ccccc2)CC(C)(C)N(C(=O)c2cc([N+](=O)[O-])cc([N+](=O)[O-])c2)c2ccccc21` (stereo unspecified), the activity change is 5.37%.
As for `C/C(=N\NC(=O)c1ccccc1F)c1ccccn1`, the activity change is -100% (active).
`Cc1ccc(-c2nc(CSCC(=O)NC3CCN(Cc4ccccc4)CC3)c(C)o2)cc1`: the activity change was -64.8% (active).
`Cc1nc2ccc(C(=O)N(C)CC3CCCN(CCc4ccc(Cl)cc4)C3)cc2[nH]1` (stereo unspecified): the activity change was 8.01%.
As to `CC1(C(=O)NS(=O)(=O)c2ccccc2Cl)CCN1C(=O)c1cccc(F)c1` (stereo unspecified), the activity change is 22.3%.
As to `CC(=O)NC(c1cccc(F)c1)c1nc(-c2cccc(F)c2)cs1` (stereo unspecified), the activity change is -16.3%.
Turning to `CSc1ncnc2c1ncn2CCCNCC(C)c1ccccc1` (stereo unspecified), the activity change was 17.6%.
Next, `CC1(C(=O)Nc2cccc3c2CCCC3)CCN1C(=O)C1(c2ccccc2)CC1` (stereo unspecified): 2.24%; `c1ccc(Cc2c(-c3ccco3)nc3c4ccccc4ccn23)cc1`: -21.7%; `COc1cccc2sc3cc(NCC[C@@H]4CCCN4C)ccc3c(=O)c12`: -71.4% (active).
Consider `COc1ccc(Cc2nnc(NC(=O)c3ccc(OC)cc3OC)s2)cc1`, for which the activity change was -81.7% (active).
The result for `COc1cccc(Nc2nc(N)c([N+](=O)[O-])c(NCc3ccco3)n2)c1` reads -69.4% (active); that for `O=C(NC1CCCCCC1)C1CCN(C(=O)c2ccc(Cl)cc2)CC1`, 9.37%.
`Cc1ccccc1NC(=O)CSC(=O)c1ccccc1`: the activity change is 22.2%.
`COc1ccccc1NC(=O)C[n+]1ccccc1`: the activity change was 33.7%.

The record behind these values is PubChem BioAssay AID743279 (National Center for Advancing Translational Sciences (NCATS), 2014).
